Inconclusive results are not listed. Unmarked numbers belong to inactive results. The call rests on the fitted dose curve.
Potency means the concentration at half of the fitted maximal effect.

A short description of the assay: Cell Viability - BJ (AID 421).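 Further: cells exposed to compound for 40 hours at 37 °C before readout.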 Conditions: BJ fibroblast viability, qHTS. The source says:
NIH Chemical Genomics Center [NCGC]
NIH Molecular Libraries Screening Centers Network [MLSCN]
National Institutes of Environmental Health Sciences [NIEHS]
National Toxicology Program [NTP]
We have developed a 1536-well cell-based assay for quantitative high throughput screening (qHTS) against a number of cell lines to determine in vitro cytotoxicity of small molecules. This particular assay uses the BJ cell line from ATCC which is derived from normal human foreskin fibroblasts.
NCGC Assay Protocol Summary:
The CellTiter-Glo luminescent cell viability assay (Promega) is a homogeneous method to measure the number of viable cells in culture. The end point readout of this assay is based on quantitation of intracellular ATP, an indicator of metabolic activity, using the luciferase reaction. Luciferase catalyzes the oxidation of beetle Luciferin to oxyluciferin and light in the presence of ATP. The luminescent signal is proportional to amount of ATP present.
Using the CellTiter-Glo luminescent cell viability assay, the amount of cellular ATP was measured in the BJ cell line with complete culture medium following compound treatment for 40 hours. The assay was performed in opaque white Kalypsys 1536-well plates. In the screen, tamoxifen and doxorubicin were used as positive controls. Library compounds were measured for their ability to cause acute toxicity in the cell line, as reflected by a decrease in intracellular ATP levels, in a concentration-dependent manner. Data were normalized to the controls for basal activity (DMSO only) and 100% inhibition (100 uM tamoxifen). AC50 values were determined from concentration-response data modeled with the standard Hill equation.
qHTS protocol fo CellTiter Glo BJ cellular assay
[Step] [Parameter] [Value] [Description]
1. Reagent; 5 uL; 1500 BJ cells/well
2. Time; 5 hr; 37 °C incubation
4. Controls; 23 nL; Tamoxifen 0.34 uM to 100 uM & Doxorubicin 0.02 nM to 100 uM
5. Time; 40 hr; 37 °C incubation
6. Reagent; 5 uL; CellTiter Glo reagent
7. Time; 20 min; Room Temperature
8. Detection; Luminescence; Viewlux plate reader
Keywords: cell viability, cytotoxicity, BJ cell line, luminescence, NTPHTS, NTPHTS_NCGC, NIEHS, EPA, DSSTox, MLSMR, MLSCN, NIH Roadmap, qHTS, NCGC
(In general: qHTS replaces the single test concentration by a dilution series.)
Consider `CCN(N=O)C(N)=O`, for which the Potency was over 92 µM.

For the compound `c1ccc(P(c2ccccc2)c2ccccc2)cc1`, the Potency is over 92 µM.

On to `COc1c(C(C)(C)C)cc([N+](=O)[O-])c(C)c1[N+](=O)[O-]`, for which the Potency was over 92 µM.

For `CCOP(=S)(OCC)SCCSCC`, the Potency is over 92 µM.

Turning to `CCOS(C)(=O)=O`, the Potency is over 92 µM.

Turning to `Nc1ccc2ccccc2c1`, the Potency is over 92 µM.

Regarding `COC(=O)Nc1cccc(OC(=O)Nc2cccc(C)c2)c1`, the Potency is over 92 µM.

`CCBr`: the Potency was over 92 µM.

Turning to `C=CC(=O)OC`, the Potency is over 92 µM.

Take `CC(C)CC(C)N` (stereo not given): the Potency was over 92 µM.

In the case of `CN1CSC(=S)N(C)C1`, the Potency is over 92 µM.

For `C=CCO`, the Potency was over 92 µM.

For the compound `Oc1ccc(Cl)c(Cl)c1Cl`, the Potency was over 92 µM.

For the compound `O=S(=O)(Cl)c1ccccc1`, the Potency is over 92 µM.

For the compound `ClC(Br)Br`, the Potency is over 92 µM.

Take `O=C(O)c1cccc(Cl)c1`: the Potency is over 92 µM.

Regarding `Oc1cccc(Cl)c1`, the Potency is over 92 µM.

Consider `C=CCBr`, for which the Potency is over 92 µM.

With `Cc1ccccc1[N+](=O)[O-]`, the Potency is over 92 µM.

For `c1ccc(OCC2CO2)cc1` (stereo not given), the Potency is over 92 µM.

On to `CC(C)(Cl)Cl`, for which the Potency is over 92 µM.

Turning to `O=C(O)c1cc(Cl)ccc1Cl`, the Potency is over 92 µM.

As to `CCCBr`, the Potency was over 92 µM.

Turning to `COC(=O)Nc1nc2ccccc2[nH]1`, the Potency was over 92 µM.

In the case of `CCOP(=O)(OCC)OCC`, the Potency is over 92 µM.

With `Oc1cccc(Cl)c1Cl`, the Potency was over 92 µM.

Regarding `C=C(Cl)CCl`, the Potency is over 92 µM.

As for `CCCCCCCCCCCOC(=O)c1ccccc1C(=O)OCCCCCCCCCCC`, the Potency is over 92 µM.

`C=CC#N`: the Potency is over 92 µM.

As for `BrCC(Br)(Br)Br`, the Potency is over 92 µM.

`Cc1ccc([N+](=O)[O-])cc1`: the Potency is over 92 µM.

Turning to `CC(C)(OOC(C)(C)c1ccccc1)c1ccccc1`, the Potency was over 92 µM.

Take `Clc1ccc(C(Cl)(Cl)Cl)c(Cl)c1`: the Potency is over 92 µM.

For `Nn1cnnc1`, the Potency was over 92 µM.

For `ClC(Cl)C(Cl)Cl`, the Potency is over 92 µM.

Consider `OCCOCCO`, for which the Potency was over 92 µM.

`C=CC(=O)OCCO`: the Potency was over 92 µM.

`Cl/C=C\Cl`: the Potency was over 92 µM.

Regarding `ClCC(Cl)Cl`, the Potency is over 92 µM.

On to `COc1cc(-c2ccc(N)c(OC)c2)ccc1N`, for which the Potency is over 92 µM.

(Values after PubChem BioAssay (NCATS).)
